An excerpt weighted towards active compounds, which were near 2.4% of everything screened.
D2 PAM-1: potentiates the human D2 dopamine receptor allosterically. potentiation, % (concentration not given with the values). P14416. DiscoveRx D2 beta-arrestin cells, luminescence, 90 min; 100% = 57 uM dopamine signal. AID 624464. 0.23% of 360,000 active; in the data active means potentiation above about 50%; inconclusive means mostly about 30% to 49%
Target sequence (P14416 whole entry, looked up): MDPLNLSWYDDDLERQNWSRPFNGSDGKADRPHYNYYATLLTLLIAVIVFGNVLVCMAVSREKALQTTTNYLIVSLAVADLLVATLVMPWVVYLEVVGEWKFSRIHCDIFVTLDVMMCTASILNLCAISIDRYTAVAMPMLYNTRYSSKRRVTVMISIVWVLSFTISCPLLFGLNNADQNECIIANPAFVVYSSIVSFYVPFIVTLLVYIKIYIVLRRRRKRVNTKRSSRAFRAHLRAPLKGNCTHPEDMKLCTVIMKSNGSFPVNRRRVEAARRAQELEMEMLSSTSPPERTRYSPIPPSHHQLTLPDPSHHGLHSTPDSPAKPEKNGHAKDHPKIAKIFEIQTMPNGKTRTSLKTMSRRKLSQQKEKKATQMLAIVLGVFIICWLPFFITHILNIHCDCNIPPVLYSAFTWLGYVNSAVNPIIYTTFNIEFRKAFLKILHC
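PathHunter D2 cells, attached overnight at 37 deg C, received compound in DMSO plus dopamine at EC20 (50 nM final) for 90 min at 37 deg C. Beta-arrestin recruitment was read as luminescence after 1 h with detection reagent at ambient temperature.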
D2 antag: antagonizes the human D2 dopamine receptor; P14416; HEK293 TREx D2 cells, calcium flux, dopamine EC80; inhibition, % at 10 µM; 2% of 340,000 active; in the data active means inhibition above about 30%; inactive means below that, where a call was filed; further: 0% is about no effect
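Compounds are added to dye-loaded, induced HEK293 T-REx cells coupled to calcium release via D2; after a 3 min kinetic read an EC80 dopamine stimulus is given and fluorescence is recorded for 3 more min.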
D2 ag-1: D2 dopamine receptor (human) agonism; activation, % at 2 µM; 0.53% of 340,000 active; AID 485358; P14416; HEK293 T-REx D2 cells, calcium flux agonist mode;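 active means activation over 3 SD above normal in the single-dose calcium agonist read, cut at about 30% in these data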; further: 0% is about no effect
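Calcium-flux readout, 1 cycle/sec over 180 s following compound pin transfer, in inducible HEK293 Trex D2 cells (force-coupled); dopamine controls included. Positive calcium responses during this window marked compounds as potential agonists.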
D2 ag-2: agonists of human D2 dopamine receptor (beta-arrestin) | DiscoveRx PathHunter D2 beta-arrestin, luminescence, 90 min; 100% = 57 uM dopamine signal | activation, % (test concentration not listed) | 0.084% of 360,000 active | AID 624465; in the data active means activation above about 40%; inconclusive means between about 15% and that limit
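Agonist mode: compounds alone added to overnight-plated D2 PathHunter cells for 90 min at 37 C, with 57 uM final dopamine (EC100) defining full response. Beta-arrestin recruitment detected by chemiluminescent reagent, read after 1 h at ambient temperature.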
D2 PAM-2: positive allosteric modulators of human D2 dopamine receptor; HEK293 T-REx D2, calcium flux, EC20 dopamine potentiation; potentiation, % at 10 µM; AID 485347; 0.34% of 340,000 active;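 active means potentiation over 3 SD above the plate norm, cut at about 30% in these data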; further: 0% is about no effect
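Calcium flux readout, no-wash dye, 1 read/s. Inducible HEK293 Trex D2 line, overnight 30 C. Compound alone 180 s (agonist flags), then EC20 dopamine, another 180 s to score potentiation.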
* = called active by the depositor; ? = inconclusive; . = no result given.

SMILES	D2 PAM-1	D2 antag	D2 ag-1	D2 ag-2	D2 PAM-2
NCCc1nc2cccnc2n1-c1ccccc1	.	.	-1	.	14
CN1CCCC(CC2Oc3ccccc3Sc3ccccc32)C1 (centres undefined)	-17	96*	3	-6	-33
CC[N+](C)(C)CC/C=C1/c2ccccc2Sc2ccc(Cl)cc21	-19	15	-2	-5	-15
S=C(NCCc1ccccc1)NC1CC2CCC(C1)N2Cc1ccccc1 (centres undefined)	-23	63*	0	-10	-28
COc1cccc(CNC(=O)c2cc(C)nc3c2c(C)nn3-c2cccc(F)c2)c1	.	.	-4	.	6
CC1CCN(C(c2ccc(F)cc2)c2sc3nc(-c4ccco4)nn3c2O)CC1 (centres undefined)	.	.	0	.	13
COCCCNC(=O)CN(c1cc(Cl)ccc1OC)S(=O)(=O)c1ccc(C)c([N+](=O)[O-])c1	-2	1	0	-3	10
Cc1ccc(-c2nc(CSCC(=O)N3CCN(c4ccccn4)CC3)c(C)o2)cc1	-2	-7	37*	0	-14
Cc1ccc(CNC(=O)c2cc3c(=O)n(Cc4ccco4)ccc3nc2C)cc1	.	.	.	.	-14
CCN1CCN(C(c2ccc(F)cc2)c2c(O)cc(C)n(CCOC)c2=O)CC1 (centres undefined)	.	.	.	.	13
Cc1ccc(C(=O)Nc2oc(-c3ccccc3)cc2C#N)cc1	-16	31*	1	-4	-31
Cc1ccc(NC(=O)CN2C=NS(=O)(=O)c3ccccc32)cc1	.	.	.	.	3
C=CCC1(O)C(=O)N2C(=C1C(=O)N1CCOCC1)c1ccccc1CC2(C)C (centres undefined)	-6	45*	1	-2	-7
O=C(NC1CC2CCCC(C1)N2Cc1ccccc1)C1CCCCC1 (centres undefined)	-19	22	0	1	-23
COc1ccc(N2CC(NC(=O)c3cccs3)CC2=O)cc1OC (centres undefined)	.	.	0	.	-4
Cc1cc2ccccn2c1C(=O)c1ccc([N+](=O)[O-])o1	28	36*	0	7	2
Cc1c(C(Nc2ccccn2)c2ccccc2)c(=O)n(-c2ccccc2)n1C (centres undefined)	0	2	0	4	36*
Cc1cccc(C(=O)O/N=C(\N)c2ccc(Cl)cc2)c1	-6	14	0	46*	-9
COc1ccc(C(CNC(=O)c2cccc(Br)c2)N2CCCC2)cc1 (centres undefined)	-15	41*	0	0	-22
Nc1c(C(=O)c2ccccc2)sc2nsc(SCCN3CCOCC3)c12	2	2	32*	1	-4
COc1ccccc1-c1cc2nc(C)c(CCC(=O)NCc3cccc(Cl)c3)c(C)n2n1	.	.	-1	.	6
Cc1cc2ccc(C)c(C)c2nc1SCC(=O)c1cccs1	-7	60*	2	-3	-8
O=C(NCc1ccco1)c1ccc2c(c1)N(Cc1ccc(F)cc1)C(=O)c1ccccc1S2=O (centres undefined)	.	.	0	.	2
CC(C)(C)NC(=O)c1ccc2c(c1)N(CC(=O)NC1CCCC1)C(=O)C(C)(C)O2	-20	53*	-1	-1	-29
O=C1C2CCCN2C(=O)N1CCCN1CCN(c2cccc(Br)c2)CC1 (centres undefined)	-5	-17	-1	3	18
SMILES	D2 PAM-1	D2 antag	D2 ag-1	D2 ag-2	D2 PAM-2
CCCCn1c(CCC)nc([N+](=O)[O-])c1Sc1ccc(Cl)cn1	-13	40*	2	-2	-12
CN(C)CCNC(=O)C(=O)c1c(-c2ccccc2)cc2ccccn12	-16	10	0	-1	5
COc1ccccc1-c1nn(-c2ccccc2)cc1C(=O)NCC(c1ccco1)N1CCCC1 (centres undefined)	-4	40*	0	-3	-27
COc1ccc(NC(=O)CSc2ccccn2)c([N+](=O)[O-])c1	-5	31*	0	7	-3
Cc1ccc(NC(=O)CN2C(=O)C3(SCC(=O)N3c3ccc(F)c(F)c3)c3ccccc32)c(C)c1 (centres undefined)	.	.	1	.	-4
COc1ccc2c3c(cccc13)OC2=O	-1	5	-1	0	9
O=C(O)c1ccc2c(=O)n3c(nc2c1)/C(=C/c1ccc(C(F)(F)F)cc1)CC3	1	13	0	-1	-1
CCOCCCn1c(SCC(=O)Nc2ccc(F)cc2)nc2c(sc3ccccc32)c1=O	.	.	0	.	8
NC(=O)c1nsc(C(=O)N(CC(=O)NCc2ccco2)c2ccccc2F)c1N	-4	8	0	-3	33*
O=[N+]([O-])c1ccc(Cl)c(S(=O)(=O)Nc2ccc(-c3ccc(N4CCOCC4)nn3)cc2)c1	-3	-10	0	0	-9
Cc1nnsc1C(=O)Nc1ccc(S(=O)(=O)N2CCCCC2)cc1	-10	4	1	4	-2
COc1ccc(NC(=O)/C(Cl)=C(/Cl)S(=O)Cc2ccccc2)cn1 (centres undefined)	-57	32*	2	-7	4
CCC(Sc1nc2ncccc2o1)C(=O)Nc1ccc(OC)c(OC)c1 (centres undefined)	.	.	0	.	-4
O=C(NC(NC(=S)Nc1cccc(Cl)c1)C(Cl)(Cl)Cl)OCc1ccccc1 (centres undefined)	-26	78*	2	1	5
Cc1cc(C)c2oc(-c3cccc(NC(=O)COc4ccc([N+](=O)[O-])cc4)c3)nc2c1	.	.	0	.	-9
COc1ccc(-c2nn(-c3ccccc3)cc2/C=N/NC(=O)c2cccc(S(=O)(=O)Nc3ccccc3Cl)c2)cc1	11	45*	1	2	-17
Cc1ccccc1NC(=O)c1sc2nc(N3CCOCC3)c3c(c2c1N)CC(C)(C)OC3	.	.	0	.	.
O=C(Nc1cccc(Cl)c1)Nc1c[nH]c(=O)[nH]c1=O	-4	34*	0	4	-10
Cc1cc[n+](CC(=O)N2CCCc3ccccc32)cc1	-11	39*	-1	2	-19
CC(C)c1nc2sc3c(N4CCCCC4)ncnc3c2c2c1CCCC2	.	.	0	.	-6
N/C(=N\OC(=O)c1ccc([N+](=O)[O-])cc1)c1cccnc1	29	-3	0	9	5
OC(c1cccc(Cl)c1)c1nccc2ccccc12 (centres undefined)	-5	-3	0	-2	2
CC(C)Cn1c(=O)c2sccc2n2c(CCCC(=O)Nc3ccc(Cl)cc3)nnc12	.	.	-1	.	1
O=C(CN1C(=O)c2cccnc2Oc2ccc(Cl)cc21)NC1CCCCCC1	0	41*	0	4	-9
O=C(Cn1ccc(C(F)(F)F)n1)N=Nc1c(O)[nH]c2ccc(Br)cc12	-6	-10	1	-14	42*
COc1ccc(C(=O)/C=C2\Sc3ccccc3N2C)cc1	-13	41*	-1	-8	-1
Cc1cc2c(cc1S(=O)(=O)Nc1cccc(Cl)c1C)OCCN2C	.	.	-1	.	3
COc1ccccc1NC(=O)CSc1nc(O)c(C/C=C/c2ccccc2)c(=O)[nH]1	.	.	-1	.	2

Assay outcomes: PubChem BioAssay, National Center for Advancing Translational Sciences (NCATS)
